CHRM1 agonist: human M1 muscarinic receptor agonists, primary screen, Fluo-8 calcium fluorescence, CHO-K1 cells, HTS; hit rate 0.33% among 360,000; Muscarinic acetylcholine receptor M1 (Homo sapiens), P11229; activation, % at 3 µM; CHO-K1 hM1, agonist mode; 0% DMSO, 100% acetylcholine EC100; AID 588814, 2011;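 active = activation above the run's mean compound activation plus 3 SD, cut at about 16% in these data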;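 note: peak over basal fluorescence ratio within a 140 s kinetic read after compound addition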
Target sequence (P11229 whole entry, looked up): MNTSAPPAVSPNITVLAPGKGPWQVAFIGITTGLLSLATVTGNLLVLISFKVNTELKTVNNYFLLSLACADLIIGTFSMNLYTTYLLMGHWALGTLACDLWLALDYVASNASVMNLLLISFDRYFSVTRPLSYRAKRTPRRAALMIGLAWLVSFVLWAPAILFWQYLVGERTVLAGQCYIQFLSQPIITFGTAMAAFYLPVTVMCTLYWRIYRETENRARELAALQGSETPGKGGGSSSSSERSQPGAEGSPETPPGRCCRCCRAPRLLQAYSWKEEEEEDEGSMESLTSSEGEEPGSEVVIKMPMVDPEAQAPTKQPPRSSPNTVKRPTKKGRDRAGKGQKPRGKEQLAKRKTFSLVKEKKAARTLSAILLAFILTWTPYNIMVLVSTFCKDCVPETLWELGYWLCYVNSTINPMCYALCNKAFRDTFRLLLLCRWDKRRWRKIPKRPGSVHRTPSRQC
CHO-K1 Ca antag: counter-screen for M1 antagonists: effect in parental CHO-K1 cells. AID 602250. hit rate 0.6% among 360,000. ATP-induced calcium, Fluo-8 fluorescence. inhibition, % at 3 µM;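 active = inhibition above a per-plate cutoff, the plate's mean sample inhibition plus 3 SD, cut at about 24% in these data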;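 note: 0% = DMSO plus EC80 ATP and 100% = DMSO alone without ATP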
CHRM1 antagonist: human M1 muscarinic receptor antagonists, primary screen, CHO-K1 cells, Fluo-8 calcium fluorescence, 1536-well; hit rate 1.3% among 360,000; CHO-K1 hM1, ACh EC80 antagonist; inhibition, % at 3 µM;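 active = percent inhibition above its own plate's cutoff, namely the mean of that plate's compound wells plus 3 SD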;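 note: peak over basal fluorescence ratio during 140 s after agonist addition; 0% = ACh EC80 plus DMSO and 100% = DMSO alone without agonist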
M1 PAM parental: nonselective calcium activators in parental CHO-K1 cells, primary screen, counter-screen for M1 PAM project, cell-based, Fluo-8 calcium fluorescence, full deck, 1536-well; ATP EC20; 0% at ATP EC20, 100% at ATP max; activation, % at 3 µM; hit rate 0.02% among 360,000; AID 602247, 2012;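 active = activation above the run cutoff, the mean activation of all test compounds plus 3 SD, cut at about 40% in these data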;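 note: peak over basal fluorescence ratio in a 140 s read after ATP addition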
M1 PAM: human M1 muscarinic receptor positive allosteric modulators, primary screen, CHO-K1 cells, Fluo-8 calcium fluorescence, 1536-well | activation, % at 3 µM | hit rate 0.088% among 360,000 | CHO-K1 hM1, ACh EC20; 0% = ACh EC20, 100% = maximal ACh | AID 588819, 2011 | Muscarinic acetylcholine receptor M1 (Homo sapiens), P11229; in the data active = activation above about 19%, passing the limit was not always enough
CHO-K1 Ca ag: counter-screen for M1 agonists: effect in parental CHO-K1 cells; Fluo-8 calcium fluorescence; scaled to maximal ATP response, vehicle zero; activation, % at 3 µM; hit rate 0.48% among 360,000; AID 602248, 2012; in the data active = activation above about 15%;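 note: untransfected CHO-K1 host cells lacking M1 receptor as counterscreen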
* marks the source's active call; other numbers are inactive results. Shown are actives, neighbours in structure and some others; about 2.3% of the full set was active somewhere.

SMILES	CHRM1 agonist	CHO-K1 Ca antag	CHRM1 antagonist	M1 PAM parental	M1 PAM	CHO-K1 Ca ag
CC(=O)OC1C(=O)N(Cc2ccccc2)C1c1ccc(C)cc1 (stereo unspecified)	0.6	12.7	17.5	-1.3	-4.9	0.5
CC(C)N1CCCC(C)(C(=O)Nc2nccc3ccccc23)C1 (stereo unspecified)	-7.0	-2.5	5.7	10.0	-2.2	0.5
CCOC(=O)C1=C[C@@H](C(C)(C)C)N(S(=O)(=O)c2ccc(C)cc2)[C@H]1c1ccccc1Cl	-4.0	24.2*	24.8	-4.7	-17.5	0.7
COc1ccc(C(=O)NCC(=O)OCC(=O)Nc2cc([N+](=O)[O-])ccc2F)cc1	-5.2	-13.8	-4.9	22.6	6.5	2.1
O=C(CN1CCCC1)N1c2ccccc2Sc2ccc(Cl)cc21	-9.7	-13.2	99.1*	19.2	-28.8	1.2
CC(/C=N/NC(=O)CCn1nnc2ccccc21)=C\c1ccccc1	-4.7	-3.3	2.2	2.3	1.6	1.0
Cc1ccccc1NC(=O)NCCCN1CCN(C2CCCCC2)CC1	-1.7	-4.3	-9.6	15.3	-3.6	-0.2
CN(C)CCC=C1c2ccccc2C=Cc2ccccc21	-6.0	-20.4	98.1*	34.3	-25.4	3.8
Cc1ccccc1N1C(=O)c2cccc3c(N(C)CCO)ccc(c23)C1=O	8.3	6.9	0.7	3.0	-7.7	16.5*
CC(=O)Nc1ccc(-c2ccnc3c2CC(C)(C(=O)NCc2ccc(N4CCN(C)CC4)cc2)O3)cc1 (stereo unspecified)	-8.1	-16.6	-10.3	12.6	3.9	0.8
O=C1CN(C(=O)c2cc3ccccc3oc2=O)C(c2ccccc2)c2cc(F)ccc2N1 (stereo unspecified)	1.5	-12.9	-10.2	-5.4	1.6	0.8
O=C(NCc1ccccc1Br)c1ccncc1	-2.7	-17.1	-2.6	18.0	7.2	1.4
C[C@@H]1CCCCCCCCC(=O)OCCN[C@H](C)CCCCCCCCC(=O)OCCN[C@H](C)CCCCCCCCC(=O)OCCN1	-14.1	-2.4	47.0*	0.5	-37.5	-0.4
CCOC(=O)C1CCCN(C(=O)C(C)Oc2ccc(Cl)cc2Cl)C1 (stereo unspecified)	21.2*	-5.2	-2.2	0.3	-7.0	0.6
CN(C)CC(O)COC(c1ccccc1)c1ccccc1 (stereo unspecified)	-9.7	-4.1	39.3*	11.5	-34.3	1.0
Cc1ccc(/C=C2\SC(N3CCN(C(c4ccccc4)c4ccccc4)CC3)=NC2=O)o1	-10.8	-10.8	51.9*	20.6	-26.2	1.1
O=[N+]([O-])c1ccc2cn[nH]c2c1	-0.1	35.5*	-18.5	-9.8	1.2	1.9
CC(C)(C(N)=O)c1ccccc1	-3.4	-13.5	6.0	8.1	2.3	1.9
CC1(C)CC(=O)C(C=NCCN2CCOCC2)=C(O)C1	-1.8	-14.7	-27.1	18.7	3.8	0.1
COC(=O)CCC(=O)N1CCOCCOCCOCC1	-3.4	-2.3	-3.3	23.4	0.9	15.8*
CCCCNC(=S)Nc1ccc(Cl)cc1	-3.4	30.6*	13.6	-11.1	-10.2	10.2
N#CC1=C(N)SC(N)=C(C#N)C1CCc1ccccc1	12.1	28.5*	9.4	-9.1	3.7	6.7
Cc1nc(NC(=O)CSc2ccc(-c3nc4ccccc4[nH]3)cn2)sc1C	-7.3	4.1	2.4	5.0	0.9	16.0*
CC1Sc2ccc(S(=O)(=O)N3CCC(C(=O)NCCc4ccccc4)CC3)cc2NC1=O (stereo unspecified)	-0.1	-3.1	6.3	2.3	-4.5	8.5
O=C(c1ccc2c(c1)OCO2)C1CCCN(Cc2ccc(OC(F)F)cc2)C1 (stereo unspecified)	0.2	-4.9	91.3*	4.0	-24.5	8.6
SMILES	CHRM1 agonist	CHO-K1 Ca antag	CHRM1 antagonist	M1 PAM parental	M1 PAM	CHO-K1 Ca ag
Cc1cccc(OCCC(=O)OCC(=O)N2c3ccccc3NC(=O)C2(C)C)c1	1.2	-6.5	-0.6	11.8	-9.8	12.7
CC(NCC(O)COc1ccc2ccccc2c1)c1ccccc1 (stereo unspecified)	-1.8	10.1	-7.0	-13.5	15.4	15.7*
O=C(NCCN1CCN(c2cccc(Cl)c2)CC1)Nc1ccccc1	-2.7	-14.2	7.0	7.2	-6.9	7.5
Cc1ccc(OCCCNC2CCCC2)cc1	-11.0	-11.6	-5.9	20.9	1.0	1.0
COc1ccc(C2=Nn3c(nnc3-c3ccccc3OC)SC2)cc1OCC1CC1	-9.9	-19.9	-9.5	24.6	5.6	-0.1
COc1ccc(N2C(=O)[C@H]3CCC=C[C@H]3[C@@H]2c2ccccc2Br)cc1	-7.9	2.9	47.4*	-11.6	-26.6	-0.4
CCCCn1c(N)c(N(C)C(=O)c2cc3c(s2)CCCCC3)c(=O)[nH]c1=O	-1.1	-7.0	-5.3	-15.9	8.6	1.6
Cc1ccc2nc(SCC(=O)N3CCC(Cc4ccccc4)CC3)nc(=O)n2c1	20.0*	14.2	-1.6	-13.2	-8.2	8.8
CN1CCN(c2ccc(-c3cccc(NC(=O)COc4ccc(Cl)cc4Cl)c3)nn2)CC1	-5.3	-1.0	4.0	8.3	-8.7	2.4
COc1ccc(S(=O)(=O)NC2CC(C)(C)NC(C)(C)C2)cc1C(C)C	-4.4	-18.5	1.1	21.3	-1.1	1.0
CCc1nc2ccc(C(=O)Nc3cccc(OCC(=O)N(C)C)c3)cn2c1N(C=O)Cc1ccc(OC)cc1	-5.4	-3.2	-16.6	6.6	8.2	0.8
CCCNC(=O)c1cc(C2CCCCN2C(=O)OCCF)on1 (stereo unspecified)	-7.6	-10.1	-12.2	17.7	10.2	1.1
CCCOC1CCCN(Cc2nc(-c3cnccn3)no2)C1 (stereo unspecified)	0.5	-6.1	4.4	-8.9	-2.4	0.1
CC1(C)C(=O)Nc2ccccc2N1C(=O)COC(=O)CSc1ccc(Cl)cc1	-3.8	-9.8	-3.7	-5.4	1.9	2.5
O=c1c2cc(Br)ccc2nc(-c2cccc(C(F)(F)F)c2)n1O	25.1*	-25.8	-4.5	17.6	0.0	8.0
O=C(NC1CC2CCCC(C1)N2Cc1ccccc1)c1cccc(F)c1 (stereo unspecified)	-9.0	-9.6	49.5*	-8.3	-24.9	0.0
COC(=O)c1ccc(-c2noc(CN3CCCCC3c3nccn3C)n2)cc1 (stereo unspecified)	-13.7	2.0	35.3*	-1.3	-34.3	-0.1
CCN(CC)C(=O)C1=C(C)N(Cc2ccc(F)cc2)C(=O)C(CC(=O)NCCCCc2ccccc2)C1 (stereo unspecified)	14.6	-16.9	-16.6	21.7	11.9	1.3
